# Measured values taken from article PMC5700166.
# Target: T1, GST-Dm-Relish (Drosophila melanogaster, UniProt Q94527 99-473)
# T1 sequence: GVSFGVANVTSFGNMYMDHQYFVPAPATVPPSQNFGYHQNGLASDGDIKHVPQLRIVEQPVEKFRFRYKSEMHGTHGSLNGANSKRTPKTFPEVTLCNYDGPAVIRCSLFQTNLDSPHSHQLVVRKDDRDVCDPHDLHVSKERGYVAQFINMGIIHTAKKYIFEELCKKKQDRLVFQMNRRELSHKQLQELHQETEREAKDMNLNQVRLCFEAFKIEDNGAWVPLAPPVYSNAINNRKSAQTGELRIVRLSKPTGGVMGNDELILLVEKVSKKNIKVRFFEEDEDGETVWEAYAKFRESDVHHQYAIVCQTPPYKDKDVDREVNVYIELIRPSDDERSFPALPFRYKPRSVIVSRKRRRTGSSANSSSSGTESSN
# Test: protein-binding microarray (PBM); PBM: ~300 nM protein, 6 mM HEPES pH 7.8, 80 mM KCl, 0.5 mM EDTA, 0.5 mM EGTA, 6% glycerol, 35 ng/ul poly-dIdC, 1% milk, 1 h, room temperature; Ap Aiptasia and Nv Nematostella (sea anemones) / Co Capsaspora / Aq Amphimedon (sponge) / Dm Drosophila / Hu human; RHD is the Rel homology domain; high values mean tight binding
# Conditions: dsDNA, one strand shown
row,Sequence,binding signal
1,CCGATTAACATCAGGAAAAGTACTGATGTTAATCGGGTCTTGATTCGCTTGACGCTGCTG,4.26 z-score
2,CCGATTAACATCAAAAAAAGTACTGATGTTAATCGGGTCTTGATTCGCTTGACGCTGCTG,7.01 z-score
3,CCGATTAACATCAAGGAATTCCATGATGTTAATCGGGTCTTGATTCGCTTGACGCTGCTG,2.32 z-score
4,CCGATTAACATCAAGGAATTCCGTGATGTTAATCGGGTCTTGATTCGCTTGACGCTGCTG,1.78 z-score
5,CCGATTAACATCAGGTCTTTCCATGATGTTAATCGGGTCTTGATTCGCTTGACGCTGCTG,1.02 z-score
6,CCGATTAACATCAAGGAAATTCCTGATGTTAATCGGGTCTTGATTCGCTTGACGCTGCTG,2.23 z-score
7,CCGATTAACATCACAGAATTTCCTGATGTTAATCGGGTCTTGATTCGCTTGACGCTGCTG,1.09 z-score
8,CCGATTAACATCACGTGGTTTCCTGATGTTAATCGGGTCTTGATTCGCTTGACGCTGCTG,3.67 z-score
9,CCGATTAACATCAGGAAACTCCATGATGTTAATCGGGTCTTGATTCGCTTGACGCTGCTG,1.62 z-score
10,CCGATTAACATCAGGAATTTTACTGATGTTAATCGGGTCTTGATTCGCTTGACGCTGCTG,1.49 z-score
11,CCGATTAACATCAATGGGTTTCCTGATGTTAATCGGGTCTTGATTCGCTTGACGCTGCTG,2.98 z-score
12,CCGATTAACATCAAAAAATTCCATGATGTTAATCGGGTCTTGATTCGCTTGACGCTGCTG,2.59 z-score
13,CCGATTAACATCAGGAATCTCCATGATGTTAATCGGGTCTTGATTCGCTTGACGCTGCTG,1.01 z-score
14,CCGATTAACATCAAAAAAACTCCTGATGTTAATCGGGTCTTGATTCGCTTGACGCTGCTG,3.63 z-score
15,CCGATTAACATCAGGATTTTTTATGATGTTAATCGGGTCTTGATTCGCTTGACGCTGCTG,2.63 z-score
16,CCGATTAACATCACAGGATTTCCTGATGTTAATCGGGTCTTGATTCGCTTGACGCTGCTG,1.81 z-score
17,CCGATTAACATCAAAAAATTCCTTGATGTTAATCGGGTCTTGATTCGCTTGACGCTGCTG,2.73 z-score
18,CCGATTAACATCAGGTTCTTACCTGATGTTAATCGGGTCTTGATTCGCTTGACGCTGCTG,1.79 z-score
19,CCGATTAACATCAACAAAATTCCTGATGTTAATCGGGTCTTGATTCGCTTGACGCTGCTG,1.6 z-score
20,CCGATTAACATCAAAAAAAATCCTGATGTTAATCGGGTCTTGATTCGCTTGACGCTGCTG,3.09 z-score
21,CCGATTAACATCATAAAATTCCATGATGTTAATCGGGTCTTGATTCGCTTGACGCTGCTG,1.32 z-score
22,CCGATTAACATCACCCTTGCAGGTGATGTTAATCGGGTCTTGATTCGCTTGACGCTGCTG,1.5 z-score
23,CCGATTAACATCACGGAAAGTACTGATGTTAATCGGGTCTTGATTCGCTTGACGCTGCTG,4.11 z-score
24,CCGATTAACATCAGGAATTTCCATGATGTTAATCGGGTCTTGATTCGCTTGACGCTGCTG,2.65 z-score
25,CCGATTAACATCACGGAATTTTCTGATGTTAATCGGGTCTTGATTCGCTTGACGCTGCTG,1.06 z-score
26,CCGATTAACATCAGGAAAAATCCTGATGTTAATCGGGTCTTGATTCGCTTGACGCTGCTG,1.66 z-score
27,CCGATTAACATCACTGGAATTCCTGATGTTAATCGGGTCTTGATTCGCTTGACGCTGCTG,2.95 z-score
28,CCGATTAACATCAAAAAATTCCGTGATGTTAATCGGGTCTTGATTCGCTTGACGCTGCTG,2.44 z-score

# Target: T2, GST-Aq-NF-kB (Amphimedon queenslandica, UniProt A9Y5G7 2-389)
# T2 sequence: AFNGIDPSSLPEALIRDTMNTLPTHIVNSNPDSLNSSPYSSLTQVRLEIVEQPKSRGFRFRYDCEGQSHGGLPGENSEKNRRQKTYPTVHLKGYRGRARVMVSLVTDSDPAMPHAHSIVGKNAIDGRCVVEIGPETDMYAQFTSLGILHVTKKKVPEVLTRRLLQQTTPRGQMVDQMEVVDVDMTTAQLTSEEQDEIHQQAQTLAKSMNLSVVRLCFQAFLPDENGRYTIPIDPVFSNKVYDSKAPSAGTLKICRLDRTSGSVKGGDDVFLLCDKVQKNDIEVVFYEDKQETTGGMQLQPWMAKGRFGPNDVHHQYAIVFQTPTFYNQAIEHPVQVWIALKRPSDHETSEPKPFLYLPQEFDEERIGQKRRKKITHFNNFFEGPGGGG
# Test: as above
# Conditions: dsDNA, one strand shown
row,Sequence,binding signal
1,CCGATTAACATCAAGTAATTTCCTGATGTTAATCGGGTCTTGATTCGCTTGACGCTGCTG,1.18 z-score
2,CCGATTAACATCACGGAAATTTCTGATGTTAATCGGGTCTTGATTCGCTTGACGCTGCTG,2.5 z-score
3,CCGATTAACATCACGGAATTTTATGATGTTAATCGGGTCTTGATTCGCTTGACGCTGCTG,2.25 z-score
4,CCGATTAACATCAAAAATTTTCCTGATGTTAATCGGGTCTTGATTCGCTTGACGCTGCTG,1.81 z-score
5,CCGATTAACATCAAAAATTCCGGTGATGTTAATCGGGTCTTGATTCGCTTGACGCTGCTG,2.94 z-score
6,CCGATTAACATCACGGAATTGCCTGATGTTAATCGGGTCTTGATTCGCTTGACGCTGCTG,1.14 z-score
7,CCGATTAACATCACGTGCTTTCCTGATGTTAATCGGGTCTTGATTCGCTTGACGCTGCTG,1.36 z-score
8,CCGATTAACATCAGGACATCCCATGATGTTAATCGGGTCTTGATTCGCTTGACGCTGCTG,2.15 z-score
9,CCGATTAACATCAGGTAAGTCCATGATGTTAATCGGGTCTTGATTCGCTTGACGCTGCTG,2.33 z-score
10,CCGATTAACATCACGGAAACTACTGATGTTAATCGGGTCTTGATTCGCTTGACGCTGCTG,1.46 z-score
11,CCGATTAACATCAAAAATTCCGCTGATGTTAATCGGGTCTTGATTCGCTTGACGCTGCTG,1.89 z-score
12,CCGATTAACATCAGGAAAAGTACTGATGTTAATCGGGTCTTGATTCGCTTGACGCTGCTG,1.14 z-score
13,CCGATTAACATCAAAAAAAGTACTGATGTTAATCGGGTCTTGATTCGCTTGACGCTGCTG,1.54 z-score
14,CCGATTAACATCAAGGAATTCCATGATGTTAATCGGGTCTTGATTCGCTTGACGCTGCTG,1.54 z-score
15,CCGATTAACATCAAGGAATTCCGTGATGTTAATCGGGTCTTGATTCGCTTGACGCTGCTG,1.75 z-score
16,CCGATTAACATCAGGTCTTTCCATGATGTTAATCGGGTCTTGATTCGCTTGACGCTGCTG,1.55 z-score
17,CCGATTAACATCAAGGAAATTCCTGATGTTAATCGGGTCTTGATTCGCTTGACGCTGCTG,4.14 z-score
18,CCGATTAACATCACAGAATTTCCTGATGTTAATCGGGTCTTGATTCGCTTGACGCTGCTG,1.36 z-score
19,CCGATTAACATCACGTGGTTTCCTGATGTTAATCGGGTCTTGATTCGCTTGACGCTGCTG,1.63 z-score
20,CCGATTAACATCAGGAAACTCCATGATGTTAATCGGGTCTTGATTCGCTTGACGCTGCTG,2.15 z-score

row,Sequence,binding signal
1,CCGATTAACATCAGGAATTTTACTGATGTTAATCGGGTCTTGATTCGCTTGACGCTGCTG,1.14 z-score
2,CCGATTAACATCAATGGGTTTCCTGATGTTAATCGGGTCTTGATTCGCTTGACGCTGCTG,1.07 z-score
3,CCGATTAACATCAAAAAATTCCATGATGTTAATCGGGTCTTGATTCGCTTGACGCTGCTG,1.71 z-score
4,CCGATTAACATCAGGAATCTCCATGATGTTAATCGGGTCTTGATTCGCTTGACGCTGCTG,1.6 z-score
5,CCGATTAACATCAAAAAAACTCCTGATGTTAATCGGGTCTTGATTCGCTTGACGCTGCTG,1.83 z-score
6,CCGATTAACATCAGGATTTTTTATGATGTTAATCGGGTCTTGATTCGCTTGACGCTGCTG,1.59 z-score
7,CCGATTAACATCACAGGATTTCCTGATGTTAATCGGGTCTTGATTCGCTTGACGCTGCTG,1.18 z-score
8,CCGATTAACATCAAAAAATTCCTTGATGTTAATCGGGTCTTGATTCGCTTGACGCTGCTG,2.21 z-score
9,CCGATTAACATCAGGTTCTTACCTGATGTTAATCGGGTCTTGATTCGCTTGACGCTGCTG,1.38 z-score
10,CCGATTAACATCAACAAAATTCCTGATGTTAATCGGGTCTTGATTCGCTTGACGCTGCTG,1.34 z-score
11,CCGATTAACATCAAAAAAAATCCTGATGTTAATCGGGTCTTGATTCGCTTGACGCTGCTG,2.68 z-score
12,CCGATTAACATCATAAAATTCCATGATGTTAATCGGGTCTTGATTCGCTTGACGCTGCTG,1.26 z-score
13,CCGATTAACATCACCCTTGCAGGTGATGTTAATCGGGTCTTGATTCGCTTGACGCTGCTG,1.27 z-score
14,CCGATTAACATCACGGAAAGTACTGATGTTAATCGGGTCTTGATTCGCTTGACGCTGCTG,2.92 z-score
15,CCGATTAACATCAGGAATTTCCATGATGTTAATCGGGTCTTGATTCGCTTGACGCTGCTG,3.89 z-score
16,CCGATTAACATCACGGAATTTTCTGATGTTAATCGGGTCTTGATTCGCTTGACGCTGCTG,2.35 z-score
17,CCGATTAACATCAGGAAAAATCCTGATGTTAATCGGGTCTTGATTCGCTTGACGCTGCTG,1.79 z-score
18,CCGATTAACATCACTGGAATTCCTGATGTTAATCGGGTCTTGATTCGCTTGACGCTGCTG,1.7 z-score
19,CCGATTAACATCAAAAAATTCCGTGATGTTAATCGGGTCTTGATTCGCTTGACGCTGCTG,2.61 z-score
